In the supplement of paper PMC6555819:

What follows are sequences tested on VDR:RXRa (NR concentration 270 nM, RXRa partner concentration 90 nM) (assay: PBM binding z-score (relative to random genomic background probes); higher = stronger binding; sequences stand for … in GC…GCGATTGACAGCGTAGAATGAAGG).
Procedure: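 Protein-binding microarray (Agilent 4x180K custom design, double-stranded 60-nt probes: 5' GC cap, 34-nt variable region, 24-nt constant primer region; full probe sequence given). Purified or IVT nuclear receptor:RXRα heterodimers (3:1 NR:RXRα, mostly 270:90 nM) or homodimers were incubated for 1 h in PBS with 2% milk and no ligand, then detected with Alexa488 antibodies. Fluorescence from o1-orientation probes (~5 replicates averaged) was converted to z-scores against 500 random hg19 background probes. Variable regions are seed direct-repeat (DR0–DR5) sites, all their single-nucleotide variants and half-site ablations.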

Sequence	PBM binding z-score
CGAAGTAGGTCACCAGGACAGTGAAGAGGTTGGA	2.07
TCATATAGGTTAAGGTGAAAGTCGAACGATATGA	0.985
CGAACTATGTCACCAGGACAGTGAAGAGGTTGGA	0.173
CAATCTAGGTCAAAGGTCAAAGTCGAGCCAACCA	6.74
CGAACTAGGTCAAAAGACAGTGAAAGGCGACGTA	0.721
CGAAATAGGTCACCAGGACAGTGAAGAGGTTGGA	2.91
GATCCAGGGTCAGCTAGAGGCCAGAGTATGGAAA	3.16
CCTCGGAGGTCAGAAGGTCAGAGCTGTCCGCTTT	4.38
CCGACTAGGTTACGAGGGGGCATTCAGTGCGAAT	4.96
CAACCTAGGTCACGAAAGGTCAAAGTCGAATGAC	7.15
CAAAGTAGGTCACGAAAGGTCAAAGTCGAATGAC	6.82
CGAACTAGGTCAAAGGACAATGAAAGGCGACGTA	1.73
CGAACTAGGTCACCAGGACAGTGCAGAGGTTGGA	2.28
AATACAGGGTCACTAGGTCAGAGTAGGTACGAAT	5.25
AGTCAAAGTTCTTCTAGGTAACGTAAGATATGCT	0.489
CTATGTAGCTTAAGGGGGTCATTCAGTTTGAAAG	6.4
CGAACTAGGTCAGAACAGTACAGTGAAGGATGAT	0.879
CGTCCAAGGTCAATTCTAGGTCAGTGAAAGCATT	4.61
ATATGTAGGTGAGGGTCATTCAGAAAGTAGGGAA	3.42
CGTCAAAGTTCTAGGTAACGTAACAGAAAGCAGC	0.0814

Sequence	PBM binding z-score
TCTAGTTGGTCAAAGGTCAAACACTCGAAATGCG	5.41
TCGAGTAGGTTACGGGGGCATTGAGGGATGAAGA	3.66
CGTCCAAGGTCAGAGAGGTCAGTGACTGCCGAGT	7.27
CCGAGTAGGTTACGAGGGGGCATTCACTGCGAAT	4.98
CCTACTGGGCCAAGGTCATAGATCAGTCAAAGCA	2.87
CGAACTAGGTCAACAGGACAGTGAAGAGGTTGGA	1.53
CCTTACGGGTAACTCCAGGTTATAGCATCGGAGT	0.375
CGAACTCGGTCAAAGGACAGTGAAAGGCGACGTA	0.208
TCGAGTAGGTTACGGGGGCATTCTGGGATGAAGA	3.65
AATACAGGATCACTAGGCCAGAGTAGGTACGAAT	-0.235
CGAACTAGTTCAAGGACAGTGAATCTCCGCACGC	0.348
GTACCAAGGTGAATAGGTCGTTGATGAGTAGGCG	0.95
CCGAGTAAGTTACGAGGGGGCATTCAGTGCGAAT	3.83
TCGAGTAGGTTACGGGGGCATTCATGGATGAAGA	3.71
ACATGTAGGTTAGGGTCATTCAGAAAGTAGGGAA	4.52
CTATGTAGGTTATGGGGGTCATTCAGTTTGAAAG	7.53
ATATGTAGGTTAGGGTCATTCAAAAAGTAGGGAA	4.58
CTATGTAGGTTAAGGGGGCCATTCAGTTTGAAAG	4.74
TCTTGTAGATCAAAGGTTAAGACAGCCGAAGCCT	1.68
CGAACTAGGTCAAAGGACAGTGAGAGGCGACGTA	1.19
